From the supplement of paper PMC6555819

Columns and labels:
Assay in all cases: PBM binding z-score (relative to random genomic background probes); higher = stronger binding; sequences stand for … in GC…GCGATTGACAGCGTAGAATGAAGG
[1] = system: FXR:RXRa (NR concentration 270 nM, RXRa partner concentration 90 nM)
Procedure, shortened: (§1)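 Each nuclear receptor dimer, without ligand, was incubated for 1 h on custom Agilent 4×180K protein-binding microarrays. Binding was detected with antibodies against each partner (one per run), and scanned fluorescence was regression-normalized. The binding z-scores are referenced to random human genomic background probes.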

[2] = system: LXRa:RXRa (NR concentration 270 nM, RXRa partner concentration 90 nM)
Procedure, shortened: as §1

[3] = system: LXRa homodimer (NR concentration 270 nM)
Procedure, shortened: as §1

[4] = system: LXRb:RXRa (NR concentration 270 nM, RXRa partner concentration 90 nM)
Procedure, shortened: as §1

[5] = system: LXRb homodimer (NR concentration 270 nM)
Procedure, shortened: as §1

[6] = system: PPARa:RXRa (NR concentration 270 nM, RXRa partner concentration 90 nM)
Procedure, shortened: as §1

[7] = system: PPARg:RXRa (NR concentration 180 nM, RXRa partner concentration 90 nM)
Procedure, shortened: as §1

[8] = system: PPARg:RXRa 270nM:90nM, anti-RXR (NR concentration 270 nM, RXRa partner concentration 90 nM)
Procedure, shortened: as §1

[9] = system: PPARg:RXRa 30nM:10nM, anti-RXR (NR concentration 30 nM, RXRa partner concentration 10 nM)
Procedure, shortened: as §1

[10] = system: PPARg:RXRa 90nM:30nM, anti-RXR (NR concentration 90 nM, RXRa partner concentration 30 nM)
Procedure, shortened: as §1

[11] = system: PPARg:RXRa DBDmut IVT, anti-RXR (DBD mutation: RXRa K156A/R161A, NR concentration 270 nM, RXRa partner concentration 90 nM)
Procedure, shortened: as §1

[12] = system: PPARg:RXRa IVT, anti-PPARg (NR concentration 270 nM, RXRa partner concentration 90 nM)
Procedure, shortened: as §1

[13] = system: PPARg DBDmut:RXRa IVT, anti-PPARg (DBD mutation: PPARg1 K132A/R137A, NR concentration 270 nM, RXRa partner concentration 90 nM)
Procedure, shortened: as §1

[14] = system: PPARg DBDmut IVT, anti-PPARg (DBD mutation: PPARg1 K132A/R137A, NR concentration 270 nM)
Procedure, shortened: as §1

[15] = system: PPARg homodimer (NR concentration 180 nM)
Procedure, shortened: as §1

[16] = system: PXR:RXRa (NR concentration 270 nM, RXRa partner concentration 90 nM)
Procedure, shortened: as §1

[17] = system: PXR homodimer (NR concentration 270 nM)
Procedure, shortened: as §1

[18] = system: RARa:RXR (NR concentration 270 nM, RXRa partner concentration 90 nM)
Procedure, shortened: as §1

[19] = system: RARa homodimer (NR concentration 270 nM)
Procedure, shortened: as §1

[20] = system: RARb:RXRa (NR concentration 270 nM, RXRa partner concentration 90 nM)
Procedure, shortened: as §1

Sequence	PBM binding z-score [1]	PBM binding z-score [2]	PBM binding z-score [3]	PBM binding z-score [4]	PBM binding z-score [5]	PBM binding z-score [6]	PBM binding z-score [7]	PBM binding z-score [8]	PBM binding z-score [9]	PBM binding z-score [10]	PBM binding z-score [11]	PBM binding z-score [12]	PBM binding z-score [13]	PBM binding z-score [14]	PBM binding z-score [15]	PBM binding z-score [16]	PBM binding z-score [17]	PBM binding z-score [18]	PBM binding z-score [19]	PBM binding z-score [20]
TAGCCAAGGTCATGCGGGCCAGTATAGTGTCGGC	7.03	4.97	1.17	3.87	0.499	5.58	4.64	4.84	1.61	3.73	1.6	3.47	1.13	0.504	1.92	4.35	1.1	4.48	0.0818	5.09
CCTCGGAGGACAACAGGAGTTCAGAGCTGCCAGA	0.094	0.777	1.72	-0.123	-0.822	0.00336	0.0297	-0.913	-1.16	-1.11	-0.298	-1	-2.34	-1.22	0.513	1.92	1.78	0.366	0.371	1.67
TTACCAAGGTGAAGGTCGTTTATCCCTCTGTAGA	1.45	1.55	0.229	1.54	-0.0351	2.47	2.42	3.95	1.78	3.31	2.02	3.38	0.35	0.225	0.696	1.7	0.623	1.65	-0.48	2.2
CGAACGAGGGCATGAGTTGATAACAAATGCCGAT	0.424	0.218	-0.205	0.254	-0.653	1.44	1.53	1.35	0.389	0.841	2.8	1.8	0.105	-0.206	0.149	0.497	0.164	0.612	-0.168	1.83
GCAGACAGGAGAAACGCAGGTAACTCAGGGTGGC	-0.504	-0.393	-0.471	-0.777	-1.34	-0.523	0.376	-0.659	-0.781	-0.611	-0.542	-0.859	-0.9	-0.99	-0.201	-0.694	-0.412	-0.368	-1.26	-0.624
CCTGCTAGGTAATGGTCAGCTAATCTACAGTATG	-0.151	-0.438	-0.575	-0.764	-0.48	-0.344	-0.182	-0.104	-0.225	-0.424	1.12	0.132	-0.293	-0.811	-0.722	-0.534	-0.524	-0.39	0.217	0.113
CAGCCTAGGGCAGGGCCAGTATAGGAGGAACGTT	-0.713	-0.785	-0.921	-1.11	-1.4	-0.747	-0.037	-0.861	-0.884	-1.24	-0.842	-0.372	-2.01	-1.9	-1.39	-1.13	-0.815	-0.853	-0.656	0.716
GCTGCTAGGTCAACTGATGGTCAGCTCAAGCTCG	4.04	3.02	0.195	2.03	0.0529	3.43	2.32	2.98	0.574	1.74	4.88	3.98	-0.00259	-0.768	2.12	1.66	-0.637	2.9	-0.413	4.23
CAAACTAGGTCTCAGAGGTCAAAGTCCGTGCGTA	4.78	5.2	5.13	4.97	1.8	5.18	4.67	5.17	2.69	4.41	5.55	5.54	0.45	0.559	2.98	5.51	2.93	5.67	1.38	3.88
CCGACTGGGGCATAAGGTTACCACAAGCCAGCCC	0.502	1.28	-0.388	0.812	-0.551	2.07	2.44	3.27	0.735	2.92	2.87	3.09	-1.04	-1.03	0.364	0.223	-0.315	1.25	-0.43	1.73
TAGCCTAGGTCATTGGGCCAGTGTAGTACGCATC	4.3	3.42	0.864	2.46	0.102	3.86	3.6	3.76	0.587	2.41	2.97	4.15	1.07	-0.249	0.874	1.41	-0.395	2.15	-0.103	3.69
CCTATTAGTTGACCATAAAGGCAACCGAAGCTCG	0.384	0.566	0.992	0.76	0.816	-0.0568	0.377	0.275	0.147	0.00767	0.277	0.572	0.612	1.06	1.55	0.343	1.08	0.436	2.45	0.404
ACAGACAGGTGAGAGAAGGTAACTCAGCTGGACG	0.34	-0.0792	-0.413	-0.366	-0.81	0.165	0.832	-0.247	0.0838	0.154	0.676	0.706	0.0985	-0.367	-0.0826	-0.372	-0.505	0.102	-0.00725	0.565
ATCTCTAGCTAAAAGTTCAGTGAATCCCGAGGAT	0.149	0.948	1.36	0.693	0.99	0.474	0.264	1.29	0.52	0.949	-0.639	-0.151	0.697	1.23	0.702	1.3	1.49	0.379	0.986	2.17
AATACAGGGTCACTAGGGCAGAGTAGGTACGAAT	6.65	5.17	1.38	4.23	1.51	5.86	8.85	6.78	3.79	6.46	4.88	6.25	2.07	2.29	3.08	3.51	1.1	4.65	1.32	4.27
CCTGATAGGTCAATGGTCAGCTAAAGCAGCTCGC	5.01	3.98	0.776	2.92	0.415	4.48	4.56	4.96	2.53	4.35	3.36	3.31	-0.515	-0.301	2.74	2.07	0.0154	2.95	0.334	4.06
CCTAGCAGGCCATGGTCACTCAAGCATTTCGCTT	-0.268	-0.369	-0.374	-0.307	-0.863	-0.349	-0.143	-0.198	-0.855	-0.418	1.57	0.401	-1.7	-1.39	-0.683	-0.611	-0.713	-0.498	-0.226	0.678
TCATATAGGTAAATGCTAGGTGAAAGTACGATCT	1.24	0.992	0.296	0.731	0.0256	1.6	1.69	2.52	3.66	3.19	3.93	3.03	1.24	1.57	0.891	0.968	0.678	1.38	1.13	0.64
AATACAGGGTCATCGTGGGCCAGAGTACGCACAG	7.26	6.08	2.41	4.65	0.911	5.96	6.73	5.81	2.73	4.56	2.57	4.37	0.764	1.07	2.16	4.59	0.368	4.92	0.514	4.36
